This note sets out measurements from PubChem BioAssay (NCI).

Each structure is given as a SMILES string. This is part of a sample that, as a whole, favours compounds with a hit. Of some 83,000 tested, about 20% had one in any assay.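 Testing used 96-well plates and a 48-hour single-concentration exposure. Example: -40 means 40% of the starting cells died.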 Active and inactive are the calls of the source. Rule for the calls: active = growth percent below 10; inactive = the rest.

This assay has as its system HL-60(TB) leukemia. Description: NCI-60 one-dose screen, 48 h (100 = growth as untreated, 0 = no growth, -100 = all killed). Particulars: 10 µM unless noted.
Take `NS(=O)(=O)c1ccc(N=Nc2c(O)n(Cc3ccccc3)c3ccc(Cl)cc23)cc1`: the growth was 95% (inactive).
Turning to `N#CC1=C(N)Oc2ccc3ccccc3c2C1c1ccccc1Cl` (stereo not given), the growth is 0.765% (active).
On to `COc1ccc2cc(Cn3cc[n+](Cc4ccc5ccccc5c4)c3)ccc2c1`, for which the growth was -46.6% (active).
On to `COc1cc(Cl)cc(-c2nn(-c3cccc(NC(=O)Nc4ccc(Cl)c(Cl)c4)c3)cc2-c2ccncc2)c1`, for which the growth is -5.12% (active).
On to `N=C(N)c1ccc(-c2ccc(-c3cc(Cl)cc(Cl)c3)s2)cc1`, for which the growth is -57.6% (active).
As for `COc1ccc(Cn2c(Br)c3c(c2-c2cc(OC)c(OC)c(OC)c2)CCc2sc(N)nc2-3)cc1`, the figure is -14.5% (active); as for `Cn1cc(-c2ccc(F)c(C(F)(F)F)c2)nc1C1CCN(c2ncnc3[nH]ncc23)CC1`, 84.7% (inactive).
As to `c1cncc(CNc2ccccc2-c2nnc(Nc3ccc4c(c3)OCO4)o2)c1`, the growth was -22.5% (active).
In the case of `O=c1c2sc3ncc(Cl)cc3c2nnn1-c1cccc(Cl)c1`, the growth is 91.8% (inactive).
Regarding `NC(=O)c1c(OCc2c(F)cc(Br)cc2F)nsc1NC(=O)NCCCCN1CCCC1`, the growth was -64.6% (active).
For the molecule `CCCCCC/C=N/Nc1ccc([N+](=O)[O-])cn1`, the growth was 62.5% (inactive).
As for `CCc1ccc(/C(C#N)=C/C=C/c2ccccc2)cc1`, the growth was -1.39% (active).
As for `OCc1cnccc1NCCCCOc1ccc(Oc2ccccc2)cc1`, the figure is 22.7% (inactive); as for `COc1ccc(-c2nc(-c3cc(OC)cc(OC)c3)[nH]c2-c2ccc(OC)cc2)cc1`, 30.1% (inactive); as for `CCN(CC)CC(=O)Nc1c(C)cccc1C`, 107% (inactive).
For `Clc1ccc(Nc2nnc(CNc3ccccc3)c3ccccc23)cc1`, the growth is -13.4% (active).
Regarding `COc1ccc(C2CC(=O)c3c(O)c(OC)c(OC)c(OC)c3O2)cc1O` (stereo not given), the growth is -4.32% (active).
As to `O=c1[nH]c2ccccc2cc1-c1nc2ccncc2[nH]1`, the growth is 25.9% (inactive).
`Cc1cc(=O)c2c(C)ccc(C)c2[nH]1`: the growth is 96.7% (inactive).
Regarding `CSc1ccc(OC(C)=O)cc1C`, the growth is 97.7% (inactive).
As for `CC(C)=CCC[C@](C)(O)[C@H]1CC[C@]2(C)[C@@H]1CC[C@@H]1[C@@]3(C)C/C(=C/c4cccc([N+](=O)[O-])c4)C(=O)C(C)(C)[C@@H]3CC[C@]12C`, the growth was 68.4% (inactive).
In the case of `N#C/C(=C\c1ccc(-c2ccc(F)cc2)o1)c1nc(-c2ccco2)cs1`, the growth is 98% (inactive).
For `Cc1nc2cnc(N)c(C#Cc3cncc(C(=O)Nc4ccc(CN5CCN(C)CC5)c(C(F)(F)F)c4)c3)c2nc1C`, the growth was -16.4% (active).
With `CC1(C)CC[C@]23CC[C@]4(C)[C@H](CC[C@@H]5[C@@]6(C)CCNCC(C)(C)[C@@H]6CC[C@]54C)[C@H]2[C@H]1OC3`, the growth is 23.6% (inactive).
As for `CCCN(CCC)CC(O)COc1ccccc1C(=O)Nc1ccccc1` (stereo not given), the figure is 17.3% (inactive).
As for `NC(=O)c1cccc(-c2cc(C(N)=O)ccc2Cl)c1`, the figure is -22.7% (active); as for `CC(C)c1nc2ccccc2n1CC(=O)N/N=C/c1cccc(O)c1`, 86.5% (inactive).
On to `COc1cccc(C(=O)NCCCNc2cc(-c3cn(-c4ccccc4)nc3-c3cccc(OC)c3)ccn2)c1`, for which the growth was 22.7% (inactive).
Consider `NC(=O)SCC(=O)Nc1ccccc1-c1ccccc1`, for which the growth was 80.3% (inactive).
With `Clc1ccc([C@@H]2C[C@@H]3Cc4cc(Br)c5ccccc5c4N2O3)c(Cl)c1`, the growth is 54.3% (inactive).
On to `Clc1ccc(SSc2ccc(Cl)cc2)cc1`, for which the growth was 102% (inactive).
With `Cc1ccc(C(=O)Nc2nc3c(s2)CN(Cc2ccccc2)CC3)cn1`, the growth is 92.6% (inactive).
For `CSC1=C(N)C(=O)c2[nH]cc(CO)c2C1=N`, the growth was -28.1% (active).
On to `COc1cc(-c2nc(SCC(=O)Nc3ccc(C(C)=O)cc3)[nH]c(=O)c2C#N)cc(OC)c1OC`, for which the growth was -54.3% (active).
As for `COc1cc(C2CC(c3cccc(Nc4ccncc4)c3)=NN2c2ccccc2)cc(OC)c1OC` (stereo not given), the figure is -43.8% (active); as for `C=C(C)[C@@H]1CC[C@]2(C)[C@H](CC=C3[C@@H]4CC(C)(C)CC[C@]4(C=O)CC[C@]32C)[C@@]1(C)CCCN`, -3.43% (active); as for `Cc1nn(-c2ccc(-c3ccc(OC(F)(F)F)cc3)cc2)c2nc(Cc3ccccc3)nc(N)c12`, 88.3% (inactive).
As for `COc1ccc(CC(C)=C(c2ccc(OCCN(C)C)cc2)c2ccc(OCCN(C)C)cc2)cc1`, the figure is 41.3% (inactive); as for `COc1cc(C)cc2oc3oc(=O)c(C(=O)c4cc5cc(Br)ccc5o4)cc3c(=O)c12`, 103% (inactive); as for `CC(C)C1CCC(C)C(C2(C#N)C(N)=NC(N)=C2C#N)C1=O` (stereo not given), 96.7% (inactive).
